# Results published in PubChem BioAssay AID1851 (National Center for Advancing Translational Sciences (NCATS), 2009).
# Where “and” joins values, the source holds several entries; their conditions need not be identical. Identical values can stand only once. Screen size: about 16,000 compounds; about 5,800 (36%) were called active. Roughly 23% stayed inconclusive and do not appear here. Calls come from the whole dose curve; as a rule, active = well fitted curve in the direction sought with a large enough effect; inconclusive = small, poorly fitted or top-dose-only effect, or effect the other way; inactive = no such curve, though single readings can be large or run the other way. The list shows a part of the results. Some structures have more than one record in an assay (separate samples or runs), and their calls can disagree.
# Molecular target: Cytochrome P450 2C19 (Homo sapiens) (UniProt P33261)
# Test: Cytochrome panel assay with activity outcomes
# Conditions: recombinant CYP, pro-luciferin dealkylation, luminescence, p450-cyp2c19; series mostly up to 57.1 µM
# % is set by controls: 0 for no effect and ±100 for the full control effect.
# Cytochrome P450 2C19 (Homo sapiens), sequence (P33261 whole entry, looked up): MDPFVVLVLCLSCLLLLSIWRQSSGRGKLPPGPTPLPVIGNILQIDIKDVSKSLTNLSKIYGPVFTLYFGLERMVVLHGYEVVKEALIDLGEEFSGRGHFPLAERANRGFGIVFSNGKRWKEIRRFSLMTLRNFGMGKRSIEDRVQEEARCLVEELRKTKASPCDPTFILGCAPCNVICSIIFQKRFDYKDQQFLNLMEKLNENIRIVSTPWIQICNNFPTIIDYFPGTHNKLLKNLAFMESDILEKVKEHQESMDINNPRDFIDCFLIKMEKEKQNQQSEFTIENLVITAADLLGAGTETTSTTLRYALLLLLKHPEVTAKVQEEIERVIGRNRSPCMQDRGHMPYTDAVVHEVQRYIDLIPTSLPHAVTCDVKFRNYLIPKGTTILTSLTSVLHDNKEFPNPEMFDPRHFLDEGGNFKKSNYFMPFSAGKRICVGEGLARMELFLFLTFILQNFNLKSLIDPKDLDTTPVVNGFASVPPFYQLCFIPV
SMILES,AC50,"activity, negative = inhibition"
COCCNC(=S)NC1CC2CCCC(C1)N2Cc1cccs1 (stereo unspecified),inactive,–
NC(N)=NC(=O)c1nc(Cl)c(N)nc1N,inactive,–
CC(C)(C)CC(=O)NC(=S)Nc1ccccc1C(F)(F)F,3.16 µM (active),–
CN1CCN(C(=O)O[C@@H]2c3nccnc3C(=O)N2c2ccc(Cl)cn2)CC1,15.8 µM (active),–
C[C@]12N[C@H](Cc3ccccc31)c1ccccc12,inactive,–
Cc1[nH]c2ccc(O)cc2c1CCN,inactive and 7.94 µM (active),–
O=C1OC(=O)[C@@H]2[C@@H]1[C@@H]1CC[C@H]2O1,inactive,–
C[C@H]1CC[C@]2(OC1)O[C@@H]1C[C@@H]3[C@@H]4CC[C@H]5C[C@@H](O)CC[C@]5(C)[C@@H]4CC(=O)[C@@]3(C)[C@H]1[C@@H]2C,inactive,–
CS(=O)c1ccc(-c2nc(-c3ccc(F)cc3)c(-c3ccncc3)[nH]2)cc1 (stereo unspecified),inactive and 39.8 nM (active),–
O=C(Oc1ccccc1)N1CCC2(CCCN(C(c3ccccc3)c3ccccc3)C2)CC1,inactive,–
O=C(c1ccc(-c2nnc(Nc3ccccc3)c3ccccc23)cc1)N1C[C@H]2C[C@H](C1)c1cccc(=O)n1C2,8.91 µM (active),–
CC(=O)OC1=CC2=CC[C@H]3[C@H]4CCC(=O)[C@@]4(C)CC(=O)[C@]3(S)[C@]2(C)CC1,–,-14.8% [at 11.4 µM] (inactive)
O[C@@H]1[C@@H]2c3cc4c(cc3CN3CCC(=C[C@@H]1O)[C@H]23)OCO4,–,10.7% [at 25.6 µM] (inactive)
O=C(CCCN1CCC2(CC1)C(=O)NCN2c1ccccc1)c1ccc(F)cc1,inactive and 6.31 µM (active),–
C[C@@]12CC(=O)[C@H]3[C@@H](CCC4=CC(=O)CC[C@]43C)[C@H]1CCC2=O,inactive,–
c1ccc(CN2CC[C@@]3(CCCNC3)C2)cc1,inactive,–
COC(=O)C(O)(c1c(C)[nH]c2ccccc12)C(F)(F)F (stereo unspecified),5.01 µM (active),–
CC[C@@H]1CN2CCc3cc(OC)c(OC)cc3[C@H]2C[C@@H]1C[C@@H]1NCCc2cc(O)c(OC)cc21,inactive,–
Brc1c(NC2=NCCN2)ccc2nccnc12,inactive,–
Fc1ccc(CCNCc2ccc(Cl)c(Cl)c2)cc1,0.316 µM (active),–
OC1(c2ccc(Cl)cc2)CCN(Cc2c[nH]c3ccccc23)CC1,inactive,–
N[C@H](CCCCCP(=O)(O)O)C(=O)O,inactive,–

SMILES,AC50,"activity, negative = inhibition"
COC(=O)N1CCC2(CCCN(C)C2)CC1,inactive,–
COc1ccc(NC(=O)N2CCCC3(CCN(C(=O)Oc4ccccc4)CC3)C2)cc1,inactive,–
CC(=O)OCC1=C(C(=O)O)N2C(=O)[C@@H](N)[C@@H]2SC1,inactive,–
COc1cc2c(c(OC)c1OC)-c1ccc(O)c(=O)cc1[C@H](N)CC2,–,-2.81% [at 25.6 µM] (inactive)
CN1CCc2cccc(Cl)c2CC1,inactive,–
CC[C@]1(c2cccc(O)c2)CCCCN(C)C1,inactive,–
C[C@@]12C(=O)OC(=O)[C@@]1(C)[C@H]1CC[C@@H]2O1,inactive,–
CC(C)(C)NC[C@H](O)c1ccccc1Cl,inactive,–
O=C1CN=C(c2cccs2)c2c(sc3c2CCCC3)N1,15.8 µM (active),–
CCN(CC)CCO[C@H]1CC[C@@]2(C)C(=CC[C@@H]3[C@H]2CC[C@]2(C)C(=O)CC[C@H]32)C1,inactive,–
c1ccc(CCCCN2CCC(c3ccccc3)CC2)cc1,15.8 µM (active),–
O=c1[nH]cnc2[nH]cc(CN3CCCCC3)c12,–,39.9% [at 11.4 µM] (inactive)
O=C(O)c1ccccc1Nc1cccc(C(F)(F)F)c1,inactive,–
O=c1cc(-c2ccc(O)cc2)oc2c([C@H]3O[C@@H](CO)[C@@H](O)[C@@H](O)[C@@H]3O)c(O)cc(O)c12,–,7.98% [at 25.6 µM] (inactive)
NCCc1c[nH]c2ccc(C(N)=O)cc12,inactive,–
CCCCC1(CCCC)C(=O)NC(=Nc2cccc(C)c2)NC1=O,2.24 µM (active),–
CC(C(=O)c1c[nH]c2ccccc12)N1CCSCC1 (stereo unspecified),8.91 µM (active),–
Cc1ccc(C2(c3ccc(C)c(O)c3C)CCN(C)CC2)c(C)c1O,–,2.67% [at 11.4 µM] (inactive)
COC(=O)c1cc2c(cn1)[nH]c1ccccc12,3.98 µM (active),–
CC(C)[C@@]1(NC(=O)[C@@H]2C[C@H]3c4cccc5[nH]cc(c45)C[C@@H]3N(C)C2)O[C@@]2(O)[C@H]3CCCN3C(=O)[C@H](Cc3ccccc3)N2C1=O,3.98 µM (active) and 5.01 µM (active),–
C[C@@H]1O[C@H](OC2[C@@H](O)[C@H](O)C(O)[C@H](O)[C@H]2O)[C@@H](N)C[C@@H]1N=C(N)C(=O)O (stereo partly specified),–,19% [at 11.4 µM] (inactive)
Nc1ccc(CCN2CCN(c3cccc(C(F)(F)F)c3)CC2)cc1,7.94 µM (active),–

SMILES,AC50,"activity, negative = inhibition"
O=C(c1ccccc1F)c1cn(Cc2ccccc2)c2ccccc12,1.26 µM (active),–
c1cc(CN2CCC3(CCNCC3)CC2)ccn1,inactive,–
Cc1ccc(N(C)C(=O)Oc2cccc3ccc(C)nc23)cc1,7.94 µM (active),–
C[C@@H]1O[C@@H](O[C@H]2C[C@@H](O)[C@]3(CO)[C@@H]4[C@@H](O)C[C@]5(C)[C@H]([C@@H]6COC(=O)C6)CC[C@@]5(O)[C@H]4CC[C@@]3(O)C2)[C@H](O)[C@H](O)[C@@H]1O,inactive,–
C[N+]1([O-])[C@@H]2CC(OC(=O)[C@@H](CO)c3ccccc3)C[C@@H]1[C@H]1O[C@H]12 (stereo partly specified),inactive,–
CS(=O)(=O)O[C@H]1CN2CCC1CC2,–,20.2% [at 11.4 µM] (inactive)
CC(C)[N+](C)(CCC(C(N)=O)(c1ccccc1)c1ccccc1)C(C)C,inactive,–
CC(C)NP(=O)(NC(C)C)OP(=O)(NC(C)C)NC(C)C,inactive,–
O=c1cc(-c2ccc(O)c(O)c2)oc2cc(O)cc(O)c12,inactive,–
COc1ccc(C(=O)NC2CC3CCCC(C2)N3CC(C)C)cc1OC (stereo unspecified),inactive,–
Cc1sc2c(c1C)C(c1ccc(C(C)(C)C)cc1)=NCC(=O)N2CC(=O)Nc1nccs1,6.31 µM (active),–
FC(F)(F)c1nc2ccc(SSc3ccc4nc(C(F)(F)F)[nH]c4c3)cc2[nH]1,5.01 µM (active),–
C/C(=N\OC(=O)NC(C)C)c1sc(-c2ccc(Cl)cc2)nc1C,5.01 µM (active),–
Oc1cccc2cccnc12,–,31.2% [at 11.4 µM] (inactive)
COc1cc(CCN)c(OC)c(OC)c1,–,70.8% [at 11.4 µM] (inactive)
CN1[C@@H]2CC[C@H]1CC(O[C@@H](c1ccccc1)c1ccccc1N)C2 (stereo partly specified),inactive,–
C=C1CC[C@H](O)C/C1=C/C=C1\CCC[C@]2(C)[C@H]1CC[C@H]2[C@@H](C)CCCC(C)C,inactive,–
c1ccc2nc(N3CCNCC3)ccc2c1,inactive,–
NCCc1ccc(S(=O)(=O)O)cc1[N+](=O)[O-],–,-6.86% [at 11.4 µM] (inactive)
CCN1CCN(Cc2cc(OC)c(OC)cc2[N+](=O)[O-])CC1,inactive,–
Cc1cc(NC(=O)CCC(=O)N2CCC3(CC2)OCCO3)no1,inactive,–
NC[C@H](CC(=O)O)c1ccc(Cl)cc1,2.51 µM (active),–

SMILES,AC50,"activity, negative = inhibition"
CC[C@]1(C2=NCCN2)Cc2ccccc2O1,inactive,–
CCCN1CCC[C@@H]2Cc3[nH]ncc3C[C@H]21,inactive,–
O=C(O)C[C@H]1NCc2cc3ccccc3nc21,–,22.2% [at 11.4 µM] (inactive)
CC[N+](CC)(CCNC(=O)C(=O)NCC[N+](CC)(CC)Cc1ccccc1Cl)Cc1ccccc1Cl,inactive,–
CNCCc1ccc(O)c(O)c1,inactive,–
CNCCc1c[nH]c2ccc(O)cc12,inactive,–
CCN(CC)C(=O)N[C@@H]1C[C@H]2c3cccc4[nH]cc(c34)C[C@@H]2N(C)C1,inactive,–
COc1ccc(CNC(=O)/C=C\c2ccc3[nH]cc(CCN(C)C)c3c2)cc1,inactive,–
Cc1cc(C)nc(NC2=NCCS2)n1,inactive,–
CC(=O)O[C@H]1C[C@@H](O[C@@H]2[C@H](C)O[C@H](O[C@@H]3[C@H](C)O[C@H](O[C@@H]4CC[C@@]5(C)[C@@H](CC[C@]6(C)[C@]5(C)C[C@H](O)[C@]5(C)[C@@H](C7=CC(=O)OC7)CC[C@@]56O)C4)C[C@@H]3O)C[C@@H]2O)O[C@@H](C)[C@H]1O[C@H]1O[C@@H](CO)[C@@H](O)[C@@H](O)[C@@H]1O,inactive,–
CN1CCN(c2ncc3ncc(=O)n(C)c3n2)CC1,inactive,–
O=C(O)[C@@H]1C[C@H]1[C@@H](NP(=O)(c1ccccc1)c1ccccc1)c1ccccc1,inactive,–
CCCCn1c(N)c(C(=O)NCc2cccs2)c2nc3ccccc3nc21,3.98 µM (active),–
Oc1ccc(CCNCc2cc3c(cc2Br)OCO3)cc1,5.01 µM (active),–
CN1[C@@H](CC(=O)c2ccccc2)CCC[C@@H]1C[C@@H](O)c1ccccc1,inactive,–
O=C1NCN(c2ccccc2)C12CCN(CCCOc1ccc(F)cc1)CC2,inactive,–
CC(C)=C[C@H]1[C@@H](C(=O)OCc2cc3c(cc2Cl)OCO3)C1(C)C,1.58 µM (active),–
CC(=O)N1CC[N+](C)(C)CC1,inactive,–
NCc1cc(=O)[nH]o1,inactive,–
C1C[C@@H]2CN(CCCN3CCOCC3)[C@@H](C1)O2,–,-1.65% [at 11.4 µM] (inactive)
